The list is not random: actives were taken first. Their share in the collection is about 1.2%.
RGS8-Gao = modulates binding of RGS8 to human Galphao | P09471 | AID 1423 | response (percent of control binding), % at 10 µM | multiplexed bead flow cytometry; actives lie on both sides | 220,000 compounds, 0.34% hits; in the data active means response below about 60% or above about 140%; inactive means in between;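 further: Galphao activated as the GDP aluminium fluoride complex binding bead-coupled RGS8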
Target sequence (P09471 whole entry, looked up): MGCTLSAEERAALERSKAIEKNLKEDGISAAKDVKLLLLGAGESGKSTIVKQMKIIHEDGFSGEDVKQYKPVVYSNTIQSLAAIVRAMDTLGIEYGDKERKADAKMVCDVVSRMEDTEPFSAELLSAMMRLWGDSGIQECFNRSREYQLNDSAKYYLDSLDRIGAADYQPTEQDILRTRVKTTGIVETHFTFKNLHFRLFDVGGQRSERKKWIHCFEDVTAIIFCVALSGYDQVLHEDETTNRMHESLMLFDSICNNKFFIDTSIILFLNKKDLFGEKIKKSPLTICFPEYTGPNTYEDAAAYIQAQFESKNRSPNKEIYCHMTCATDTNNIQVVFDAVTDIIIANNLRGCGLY
RGS4-Gao reg = modulates binding of RGS4 to human Galphao; AID 1415; Multiplexed bead flow cytometry; actives lie on both sides; P09471; 220,000 compounds, 0.33% hits; binding response (% of control), % at 10 µM; in the data active means binding response below about 49% or above about 150%; inactive means in between;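 further: fluorescent Galphao activated with aluminum fluoride binding bead-coupled RGS4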
RGS7-Gao reg = regulators of human RGS7-Galphao interaction; Multiplexed bead flow cytometry, RGS7-Galphao binding; actives lie on both sides; 220,000 compounds, 0.35% hits; AID 1439; binding response (% of control), % at 10 µM; P09471; in the data active means binding response below about 49% or above about 150%; inconclusive means no clear call, values can overlap the other calls; inactive means in between;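 further: fluorescent Galphao held in activated GDP-AlF4 state binding bead-coupled RGS7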
GSH bead fluor = GSH bead compound fluorescence profile | GSH beads flow cytometry, compound fluorescence 488/530 nm; active compounds read high | fluorescence (KMESF) at 10 µM | 190,000 compounds, 0.25% hits; in the data active means fluorescence above about 89;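 further: glutathione beads carrying GST-tagged Bcl family fusion proteins plus one bare bead set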
Avidin bead fluor = avidin bead compound fluorescence profile; Avidin beads, compound fluorescence 488/530 nm, flow cytometry; active compounds read high; fluorescence (KMESF) at 10 µM; 220,000 compounds, 0.38% hits; AID 1775; in the data active means fluorescence above about 47
RGS16-Gao = regulators of human RGS16-Galphao interaction; 220,000 compounds, 0.38% hits; binding response (% of control), % at 10 µM; bead-based flow cytometry RGS16-Galphao binding, fluorescence; actives lie on both sides; call rule not given here;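 further: Galphao activated by GDP with aluminum fluoride before binding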
Target sequence (O15492 whole entry, looked up): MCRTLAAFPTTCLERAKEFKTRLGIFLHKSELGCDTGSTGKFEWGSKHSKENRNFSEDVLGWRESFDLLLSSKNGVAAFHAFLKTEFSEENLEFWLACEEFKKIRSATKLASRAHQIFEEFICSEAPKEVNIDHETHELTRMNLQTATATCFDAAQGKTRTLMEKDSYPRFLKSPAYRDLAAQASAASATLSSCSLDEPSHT
Target sequence (P09471 whole entry, looked up): as the sequence (P09471 whole entry, looked up) above
Each line names hits and unclear results; the compound was inactive in the other large screens; [ ] = remark or other dose.

CC(=O)c1cc(CN2CCN(CC=C(C)C)C(CCO)C2)cs1 (stereo unspecified)	none
O=C(COc1ccc(Cl)cc1Cl)N/N=C1\CCCc2ccccc21	RGS8-Gao 23, RGS4-Gao reg 34, RGS7-Gao reg 27
Cc1nn(Cc2cccc(C(N)=O)c2)c(C)c1Br	RGS7-Gao reg inconclusive (no result: GSH bead fluor)
CCOC(=O)C(=O)Nc1ccccc1C(=O)OC	none
COc1ccccc1NC(=O)Nn1cnnc1	GSH bead fluor 242
Cc1cc(C(C)(C)C)nc2[nH]n(-c3ccccc3)c(=O)c12	none
COc1cc2c(cc1OC)C(Nc1ccccc1)=NC(C)(C)C2	none
O=C(Cc1c2ccccc2nc2ccccc12)c1ccccc1	none
CC(C)(C)NC(=O)NC(=O)COC(=O)c1ccco1	GSH bead fluor 261
CC1=NNC(=O)C1CCC(=O)N/N=C/c1ccccc1 (stereo unspecified)	RGS7-Gao reg inconclusive (no result: GSH bead fluor)
Oc1ccc(/C=C/c2nc(-c3ccccc3O)n(-c3ccccc3)n2)cc1	none
CC(=O)Nc1ccc(C)c(NS(=O)(=O)c2cccc(C(F)(F)F)c2)c1	RGS7-Gao reg inconclusive (no result: GSH bead fluor)
CC1Cc2ccccc2N1C(=O)CO/N=C/c1ccc(OC(F)F)cc1 (stereo unspecified)	none
CCCNc1[nH]c(=O)n(C)c(=O)c1N=O	Avidin bead fluor 69
O=C(C1CCN(S(=O)(=O)c2cccnc2)CC1)N1CCN(C2CCCC2)CC1	Avidin bead fluor 71
Cc1c(/C=N\NC(=O)c2csc3ccccc23)cnn1C	Avidin bead fluor 54
O=[N+]([O-])c1ccc(/C=C/C2=NN(c3ccccc3)C(c3ccco3)C2)cc1 (stereo unspecified)	RGS4-Gao reg 285[activator], RGS7-Gao reg 246[activator], Avidin bead fluor 186, RGS16-Gao 223[activator]
Cc1ccc2nc(-c3ccc(NC(=O)CN4C(=O)c5ccccc5C4=O)cc3)sc2c1	none
Cc1ccc(SCc2ccc(C(=O)NCc3ccncc3)cc2)cc1	none
Cc1nn(C(C)C(=O)N2CCN(c3ccccn3)CC2)c(=O)c2cc3occc3n12 (stereo unspecified)	Avidin bead fluor 47
COc1ccccc1NC(C)=O	GSH bead fluor 251
CCSC1=C(C#N)C2(CCCCC2)C(C#N)C(=O)N1 (stereo unspecified)	none
C[C@@]12CC(=O)NC1N(C(=O)c1ccccc1)C(c1ccccc1OC(=O)c1ccccc1)C2 (stereo partly specified)	GSH bead fluor 250
Cc1ccc2c(c1)N(C(=O)NC1CCCCC1)C(C)(C)CC2C (stereo unspecified)	none
COc1cccc(CNC(=O)Cc2nc3nc(C)cc(C)n3n2)c1	none
CC(=O)Nc1ccc(C2(O)COc3ccccc3O2)cc1 (stereo unspecified)	GSH bead fluor 262
Cc1ccnc(NS(=O)(=O)c2ccc3c(c2)CCO3)c1	RGS7-Gao reg inconclusive (no result: GSH bead fluor)
CCOC(=O)CSc1nc2ccccc2c(=O)n1C1CCCC1	Avidin bead fluor 91
Cc1cccc(Cn2c(=O)c3c(nc4n3CCN4Cc3ccco3)n(C)c2=O)c1	Avidin bead fluor 56
Cn1c(=O)[nH]c(NC2CCCCC2)c(N=O)c1=O	none
CCn1c(C)cc2c(c1=O)C(c1ccc3c(c1)OCO3)C(C#N)=C(N)O2 (stereo unspecified)	Avidin bead fluor 63
Cc1ccc2cn[nH]c2c1[N+](=O)[O-]	none
Cc1nnc(SCC(=O)Nc2ccccc2)n(N)c1=O	Avidin bead fluor 55
CC(C)C[C@@H]1NC(=O)[C@H](Cc2ccc(O)cc2)NC(=O)[C@H](CCC(N)=O)NC(=O)c2cc([N+](=O)[O-])cc(I)c2NCC[C@@H](C(N)=O)NC1=O	none
CCCCn1c(/N=C/c2ccc(N(C)C)cc2)nc2ccccc21	none
CCC(C)NC(=O)C1c2cc(OC)c(OC)cc2C(=O)N(C)C1c1cccs1 (stereo unspecified)	Avidin bead fluor 67
O=C(O)/C=C/c1cn(-c2ccccc2)nc1-c1ccc(-c2ccc([N+](=O)[O-])cc2)o1	RGS7-Gao reg inconclusive (no result: GSH bead fluor)
C=CCNC(=O)COC(=O)c1ccc(Sc2nncn2C)c([N+](=O)[O-])c1	Avidin bead fluor 86
CCCC(=O)Nc1ccc2nc(SCC(=O)Nc3nccs3)sc2c1	RGS8-Gao 12, RGS4-Gao reg 21, RGS7-Gao reg 15, RGS16-Gao 15
O=C(c1cccc(F)c1)N1CCN(C2CCCCC2)CC1	GSH bead fluor 269
CCn1c(=NC(=O)C2COc3ccccc3O2)sc2c(OC)ccc(OC)c21 (stereo unspecified)	RGS7-Gao reg inconclusive (no result: GSH bead fluor)
O=C(NC1CCCC1)C1C2C=CC(C2)C1C(=O)N1CCOCC1 (stereo unspecified)	GSH bead fluor 272
O=c1[nH]c(SCc2nc3c(cnn3-c3ccccc3)c(=O)[nH]2)nc2ccccc12	none
O=C(NCc1ccco1)/C(=C/c1cccnc1)NC(=O)c1ccco1	RGS8-Gao 12.5, RGS4-Gao reg 21.0, RGS7-Gao reg 14.1, RGS16-Gao 1.6
Cc1cccc(-c2nc3sc(C)cc3c(=O)o2)c1	none
O=S(=O)(c1ccc(F)cc1)N1CCN(c2ccc(-c3ccccc3)nn2)CC1	none
CC(=O)c1c(C)oc2ccc(NS(=O)(=O)c3cccs3)cc12	Avidin bead fluor 122
CCCn1c2c(c(O)c(C(=O)NCc3ccccc3)c1=O)CCCC2	Avidin bead fluor 54
Cc1cc(NC(=O)C2CC(=O)OC2c2ccccc2)no1 (stereo unspecified)	none
OC1CCCN(Cc2ccc3ccc4cccc5ccc2c3c45)C1 (stereo unspecified)	Avidin bead fluor 142
COC(=O)c1cc2c(ccn2-c2ccc(F)cc2)n1C(C)C	Avidin bead fluor 52
FC(F)(F)COc1ccc(-c2nnc(SCc3ccccc3)o2)cn1	RGS7-Gao reg inconclusive (no result: GSH bead fluor)
CC1CCC2(CC1)NC(=O)N(CC(=O)NC(=O)Nc1ccc3c(c1)OCCO3)C2=O (stereo unspecified)	RGS7-Gao reg inconclusive (no result: GSH bead fluor)
C(=N\c1nc2ccccc2n1CCN1CCCCC1)/c1cccs1	GSH bead fluor 270
COc1ccccc1CNC(=O)C1CC(c2ccccc2[N+](=O)[O-])=NO1 (stereo unspecified)	Avidin bead fluor 49
CC(=O)N1CCC(N(C(=O)Nc2ccc(C)c(C)c2)C2CCCC2)CC1	Avidin bead fluor 47
Cn1c(CSCc2ccc(Cl)cc2)nnc1SCC(=O)Nc1nccs1	none
C=CCn1nnnc1-c1cc(Cl)cc(Cl)c1	none
O=C1c2ccccc2C(=O)N1CCCc1c[nH]c2ccc(Cl)cc12	none
Cc1cccc(NC(=O)CSc2nnc(-c3ccc(S(=O)(=O)N4CCOCC4)cc3)n2C)c1	Avidin bead fluor 68
COc1cccc2sc(NC(=O)c3ccc(Br)s3)nc12	GSH bead fluor 265
C=CCNC(=O)/C(=C\C=C\c1ccccc1)NC(=O)c1ccc(OCCCC)cc1	RGS8-Gao 12, RGS4-Gao reg 20, RGS7-Gao reg 13, RGS16-Gao 1.7
CCc1ccc(S(=O)(=O)/N=C2\C=CC(=O)c3ccccc32)cc1	none
NC(=S)n1[nH]c(-c2ccc([N+](=O)[O-])cc2)c(N=Nc2ccccc2[N+](=O)[O-])c1=O	GSH bead fluor 453
Cc1nn(Cc2cccc(C(=O)NCC(C)C)c2)c(C)c1Br	GSH bead fluor 148
Fc1ccccc1CSCc1nc2ccccc2[nH]1	RGS7-Gao reg inconclusive
CN1CCN(c2ccc(Cl)cc2NC(=O)/C=C/c2ccc(F)cc2)CC1	RGS7-Gao reg inconclusive
COc1ccccc1N1CCN(C(=S)NC(=O)/C=C/c2ccccc2)CC1	RGS7-Gao reg inconclusive (no result: GSH bead fluor)
CCOC(=O)c1c(NC(=O)COC)sc(C)c1C	GSH bead fluor 126
CCC(=O)NC(Nc1ncc(C)s1)(C(=O)OC)C(F)(F)F (stereo unspecified)	GSH bead fluor 124
CC1(C)Cc2c(sc(NC(=O)/C=C/C(=O)O)c2C#N)CO1	RGS7-Gao reg inconclusive (no result: GSH bead fluor)

Screens deposited in PubChem BioAssay by NMMLSC.
